SARS PLpro yeast: SARS-CoV PLP inhibition in yeast | S. cerevisiae expressing SARS-CoV PLpro, growth rescue | Potency, µM (titrated, usually from 32.9 µM), without a hit: at the highest dose activity, positive = growth rescue, most hits filed as activators | 0.19% of 330,000 active; calls by dose curve; note: potency is the fitted concentration of half-maximal effect; 0% is about no effect; nearly all actives have a fitted effect of over 55% in size
AmpC detergent: AmpC beta-lactamase inhibition with detergent present | P00811 | 0.041% of 370,000 active | AmpC hydrolysis of nitrocefin, absorbance 480 nm, 0.01% Triton | Potency, µM (highest dose often 114 µM), for the others: top-dose activity change, negative = inhibition, most hits filed as inhibitors;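 note: potency is the fitted concentration of half-maximal effect; 0% = no-compound wells and -100% = no-enzyme wells; nearly all actives have a fitted effect of over 25% in size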
Target sequence (P00811 whole entry, looked up): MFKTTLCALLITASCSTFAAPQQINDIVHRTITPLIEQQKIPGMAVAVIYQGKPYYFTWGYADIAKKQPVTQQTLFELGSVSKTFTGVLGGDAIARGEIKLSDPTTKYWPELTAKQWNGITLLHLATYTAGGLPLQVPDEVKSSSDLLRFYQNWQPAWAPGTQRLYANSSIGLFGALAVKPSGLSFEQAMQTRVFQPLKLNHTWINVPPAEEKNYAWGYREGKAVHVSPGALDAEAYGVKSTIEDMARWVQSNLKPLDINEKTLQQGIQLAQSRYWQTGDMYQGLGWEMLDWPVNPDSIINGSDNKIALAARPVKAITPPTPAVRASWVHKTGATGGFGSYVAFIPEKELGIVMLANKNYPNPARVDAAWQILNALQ
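AmpC (5.3 nM in the dispensed reagent) in 20 mM phosphate pH 7.0 with 0.01% (detergent screen) or 0.0001% Triton X-100 was preincubated with compounds for 15 min at room temperature. Nitrocefin was then added from an 800 uM solution, and hydrolysis was followed at 480 nm.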
AmpC inh no detg: blocks E. coli AmpC beta-lactamase in detergent-free assay. Potency, µM (series often up to 57.1 µM), without a hit: at the top dose activity change, negative = inhibition, hits mostly inhibitors. AmpC nitrocefin hydrolysis, absorbance 480 nm, 0.0001% Triton. P00811. 0.52% of 330,000 active;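 note: potency is the fitted concentration of half-maximal effect; plate controls were no compound for no effect and no enzyme for full effect; nearly all actives have a fitted effect of over 20% in size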
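20 mM phosphate pH 7.0 + 0.01% (detergent screen) or 0.0001% Triton X-100; 5.3 nM AmpC reagent; cpd preinc 15 min RT; nitrocefin (800 uM stock) to start; A480 q20 s × 4 min; Activity was normalised to no-enzyme and no-compound control wells.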
CHX counter: counter-screen hit for Shiga toxin inhibitors, cycloheximide; max response, %; 12% of 300,000 active; AID 2314; cell reporter, cycloheximide protein synthesis inhibition counterscreen; in the data active = max response mostly above about 13%, no sharp cut-off; inactive = mostly below about 14%; note: read at 38.3 µM for the half of the compounds with a filed dose; 0% is about no effect
Shiga toxin inh: Shiga toxin inhibition; Vero cells, Shiga toxin protein synthesis inhibition reporter; inhibition, % at 38.7 µM; AID 2315; 9.2% of 290,000 active; in the data active = inhibition mostly above about 28%, no sharp cut-off; inactive = mostly below about 43%; note: 0% is about no effect
AMA1-RON2 inh: inhibitors of Plasmodium falciparum AMA1-RON2 interaction. AlphaScreen AMA1-biotinylated RON2 peptide binding. Potency, µM (series often up to 58.2 µM), for inactives: top-dose activity change, negative = inhibition, actives largely listed as inhibitors. 0.2% of 360,000 active;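 note: potency is the fitted concentration of half-maximal effect; 0% = vehicle wells and -100% = peptide control; nearly all actives have a fitted effect of over 45% in size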
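AMA1 (3D7) with his tag at 25 nM final met compounds first, then biotinylated RON2 peptide at 25 nM; detection used donor plus acceptor beads, 10 µg/mL apiece, read by AlphaScreen after 30 min at room temperature.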
Numbers without * were called inactive; ? = inconclusive; . = no result given; + = active, no number; [ ] = another dose, or the depositor's remark. The entries come from a sample that favours hits as a whole. Unless noted, calls come from the whole dose curve; as a rule, active = well fitted curve in the direction sought with a large enough effect; inconclusive = small, poorly fitted or top-dose-only effect, or another doubt; inactive = no such curve, though single readings can be large; an effect the other way counts as inactive or inconclusive.

SMILES	SARS PLpro yeast	AmpC detergent	AmpC inh no detg	CHX counter	Shiga toxin inh	AMA1-RON2 inh
CN=C1NN=C(c2cc(C)n(-c3ccc(Cl)cc3)c2C)CS1	4%	-12%	-37%	59*	136*	13%
CCN(Cc1ccccc1)C(=O)Cn1cc2c(n1)CCCC2	3%	-15%	4.5µM*	-1	4	-3%
COc1ccc(C2=NN(C(=O)c3ccccc3)C(c3ccc(OC)c(OC)c3)C2)cc1OC (centres undefined)	0%	2%	58%	-2	-13	5%
Cc1nc2cc3nc(C)sc3cc2s1	-9%	-4%	-21%	36*	109*	-1%
Cc1cc([N+](=O)[O-])ccc1NC(=O)CN1CCN(Cc2ccccc2)CC1	5%	?	90%	-3	-11	-3%
O=C(CN(Cc1ccccc1Cl)C(=O)CNS(=O)(=O)c1ccccc1)NCC1CCCO1 (centres undefined)	2%	-12%	9%	-3	-10	-2%
CC1CCN(C(=O)C2CC(c3ccc(F)cc3)=NO2)CC1 (centres undefined)	0%	-6%	-4%	36*	98*	4%
CC1CCCN(S(=O)(=O)c2ccc(NC(=O)CN3CCN(C)CC3)cc2)C1 (centres undefined)	4%	-1%	8%	7	-3	9%
CNC[C@H]1Oc2c(NC(=O)c3ccc(-c4nccs4)cc3)cccc2C(=O)N([C@@H](C)CO)C[C@@H]1C	-4%	.	47%	.	.	2%
COC(=O)c1c(C)cc(O)c(C=O)c1O	.	.	.	.	.	34%
Cc1ccc(-c2csc(N/N=C/c3ccco3)n2)c(C)c1	20%	?	-35%	46*	62*	-3%
COc1ccc(C(=O)c2nc3c(n2O)CCCCC3)cc1	1%	?	-6%	48*	25	-4%
Cn1c2cc(B(O)O)sc2c2cnn(Cc3ccc(F)cc3F)c(=O)c21	-2%	3.5µM*	3.5µM*	.	.	.
O=C(c1cc2ccccc2oc1=O)N(Cc1ccccc1F)C1CCS(=O)(=O)C1 (centres undefined)	4%	-9%	-19%	31*	60*	-3%
COc1cccc(-c2csc(NC(C)=O)n2)c1	-4%	2%	-22%	47*	87*	-3%
Nc1nc(-c2ccccc2)c(N=Nc2cccc3ccccc23)s1	-65%	-3%	-22%	8	-4	16µM*
COc1ccc2nc(NC(=O)CN3C(=O)NC4(CCCC4)C3=O)sc2c1	-1%	-21%	-24%	.	.	12%
O=C(CCCc1ccccc1)Nc1cccc(C(=O)O)c1	0%	0%	-26%	60*	122*	9%
CC(C)Cc1ccc(S(=O)(=O)N2CCN(Cc3noc(CCC(=O)N4CCCCC4)n3)CC2)cc1	.	13%	.	.	.	.
Cc1cccc(OCC(=O)Nc2ccc3nc(Nc4cccc(C(F)(F)F)c4)cc(C)c3c2)c1	.	-6%	.	.	.	.
CCCNC(=O)c1cccc(COc2ccccc2OC)c1	-1%	-14%	-2%[2.29 µM]	50*	123*	-2%
CSCCOC(=O)COc1ccc(/C=N/NC(=O)c2nn(C)cc2Cl)cc1	16%	-19%	-6%	28*	59*	4%
O=C(c1cnn(C(=O)c2ccccc2)c1)c1ccccc1O	-7%	-10%	-24%	14	31	45%
COC(=O)c1ccc(C(=S)N2CCCCC2)cc1	0%	5%	-27%	-2	6	34%
C=C(C)C1CC=C(C)/C(=N/NC(=O)c2ccoc2C)C1 (centres undefined)	-5%	-13%	-17%	66*	+	4%
O=C(OCc1ccc(F)cc1)c1ccc2ccccc2n1	-1%	?	-42%[11.4 µM]	25*	46*	-9%
CCn1nc(NC(=O)c2ccco2)c2cc3cc(C)ccc3nc21	-4%	-3%	54%	9.8*	28	26%
O=c1[nH]c(-c2ccccc2)nnc1-c1ccccc1	0%	2%	-2%	18*	25	-18%
O=C(Nc1ccc(Cl)cc1)N1CCN(Cc2ccc3c(c2)OCO3)CC1	0%	1%	2%	0	-5	-16%
